Source: PubChem BioAssay
Shown are actives, neighbours in structure and some others; about 3.3% of the full set was active somewhere.
LmPK inh – qHTS Assay for Inhibitors of Leishmania Mexicana Pyruvate Kinase (LmPK) | 0.37% of 290,000 active | purified LmPK, Kinase-Glo ATP luminescence, 1 h | Potency, µM (titrated, usually from 57.5 µM), for inactives: top-dose activity change, negative = inhibition, hits mostly inhibitors | Q27686
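Purified LmPK (0.1 nM) converted ADP (0.1 mM) to ATP with PEP (0.5 mM) in imidazole buffer pH 7.2 with KCl and MgCl2, 1 h at room temperature. ATP was read by Kinase-Glo luminescence; data normalized to uninhibited and no-enzyme controls.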
RE007 growth inh – qHTS Assay for Inhibitors of the HIV-1 protein Vpr; S. pombe RE007 Vpr strain, BacTiter-Glo ATP luminescence, 24 h; Potency, µM (titrated, usually from 92.2 µM), inactives show top-dose activity change, negative = less growth, most hits filed as inhibitors; 0.21% of 360,000 active; AID 651644, 2012; active means well fitted falling curve with a large enough effect; inconclusive means small, poorly fitted or top-dose-only effect; inactive means no such curve, though single readings can be large or run the other way; further: nearly all actives have a fitted effect of over 50% in size
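Fission yeast RE007 carrying one integrated HIV-1 vpr copy, seeded at OD 0.01 in PMG+AL medium with 23 nL pinned compound. Grown 24 h at 30 degrees; viability read by BacTiter-Glo luminescence after 5 min.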
Tb PYK inh – qHTS of Trypanosoma Brucei Inhibitors | pyruvate kinase (Trypanosoma brucei), Q57TT1 | TbPYK enzyme, Kinase-Glo Plus ATP luminescence, 45 min | 0.12% of 410,000 active | Potency, µM (titrated, usually from 76.8 µM), for inactives: at the top dose activity, negative = inhibition, actives largely listed as inhibitors; further: nearly all actives have a fitted effect of over 50% in size
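In this concentration-response screen, enzyme-free wells defined baseline while DMSO plates tracked drift. Each reaction combined TbPYK, substrate, compound and 130 uM ADP for 45 min at room temperature. Kinase-Glo Plus luminescence gave the signal.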
FBPA Giardia inh – qHTS Assay for Inhibitors of Fructose-1,6-bisphosphate Aldolase from Giardia Lamblia. 0.71% of 290,000 active. A8B2U2. Potency, µM (doses to about 59.6 µM), for inactives: at the top dose activity, negative = inhibition, actives largely listed as inhibitors. AID 2451, 2010. purified Giardia FBPA; further: nearly all actives have a fitted effect of over 55% in size
Target sequence (A8B2U2 whole entry, looked up): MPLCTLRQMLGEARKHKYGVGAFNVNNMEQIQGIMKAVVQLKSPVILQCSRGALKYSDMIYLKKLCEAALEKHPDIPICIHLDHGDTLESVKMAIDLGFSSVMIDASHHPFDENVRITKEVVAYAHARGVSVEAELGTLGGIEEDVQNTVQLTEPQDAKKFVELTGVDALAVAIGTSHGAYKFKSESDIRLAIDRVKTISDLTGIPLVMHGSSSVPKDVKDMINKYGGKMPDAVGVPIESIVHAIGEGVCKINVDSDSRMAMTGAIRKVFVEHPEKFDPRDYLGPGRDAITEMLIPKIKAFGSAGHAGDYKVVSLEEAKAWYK
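40 nM FBPA preincubated 10 min at RT with compound (up to 57.5 uM final), then substrate plus GAPDH/TPI/NAD/arsenate coupling and diaphorase/resazurin added. Fluorescence read after 20 min at RT, 525/598 nm.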
Sm TGR block – qHTS Assay for the Inhibitors of Schistosoma Mansoni Peroxiredoxins. purified TGR, DTNB reduction, TNB absorbance 405 nm. Potency, µM (titrated, usually from 114 µM), for the others: at the top dose activity change, negative = inhibition, actives largely listed as inhibitors. 3% of 360,000 active; further: nearly all actives have a fitted effect of over 60% in size
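TGR 20 nM + NADPH 100 uM (dispensed conc.), cpd preinc 15 min RT; start with NADPH (500 uM addition) then DTNB (15 mM addition). Kinetic TNB absorbance, 405 nm filter. Four-parameter Hill fit across titration.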
* = called active by the depositor; ? = inconclusive; nt = no result given; [ ] = remark or other dose. Unless noted, the call rests on the fitted dose curve; in most records, active means well fitted curve in the direction sought with a large enough effect; inconclusive means small, poorly fitted or top-dose-only effect, or another doubt; inactive means no such curve, though single readings can be large; an effect the other way counts as inactive or inconclusive. On the % scale 0 is the no-effect control and ±100 the full control effect; potency means the concentration at half of the fitted maximal effect.

SMILES | LmPK inh | RE007 growth inh | Tb PYK inh | FBPA Giardia inh | Sm TGR block
C[C@@H]1[C@@H](Sc2ccccc2)CC(=O)O[C@@H]1c1ccc(-c2ccccc2)cc1 | nt | -1.3% | -0.7% | 1.0% | nt
Nc1ccc(N2CCCCC2)c2nonc12 | -8.4% | -8.4% | ? | 1.99µM* | ?
CCN1C(=O)[C@H]2[C@@H](c3ccc(-c4ccc(F)cc4)c(OC)c3)N[C@@](C)(C(=O)OC)[C@H]2C1=O | nt | -25.1% | -7.1% | nt | 15.8µM*
O=[N+]([O-])C(Br)(CO)CO | nt | nt | 10µM* | nt | nt
S=c1[nH]nc(-c2ccc(Br)o2)n1Cc1ccccc1 | ? | -14.2% | 10µM* | 6.1% | 4.1%
Cc1ccc(NC(=O)c2noc3c2CCC3)cc1C | 11.4% | -13.0% | -15.6% | -6.4% | -3.9%
CC[C@H](C)[C@@H](COC=O)NC(=O)[C@H]1O[C@@H](n2ccc(N)nc2=O)[C@H](O)[C@@H]1O | nt | -5.2% | -0.8% | nt | nt
CCOC(=O)C1CCN(C(=O)c2ccc(C)c(S(=O)(=O)N3CCCC3)c2)CC1 | 0.9% | 0.9% | -4.2% | nt | 1.4%
CCc1ccc(C(=O)COC(=O)c2cccs2)cc1 | 15.8µM* | nt | -15.4% | 2.1% | -25.8%
CSc1ncc(/C=C2/C(=O)NC(=O)N(c3ccc(C)cc3)C2=O)cn1 | 1.9% | 1.7% | -26.8% | -0.3% | 2.51µM*
COc1cccc2cc(C(=O)C3=C(O)C(=O)N(CCN4CCOCC4)C3c3ccc(C)o3)oc12 (stereo unspecified) | 4.4% | -5.7% | 8.6% | -19.8% | 28.2µM*
CCc1cccc(NC(=O)CSC2=NS(=O)(=O)c3ccccc32)c1 | 15.8µM* | 2.0% | ? | 10.3% | 3.16µM*
Oc1ccc(C2=NN(c3ccccc3)C(c3ccc(F)cc3)C2)cc1 (stereo unspecified) | -0.3% | 39.8µM* | -1.0% | 0.9% | 10.0%
Cc1nn(-c2nc3ccccc3[nH]2)c(=O)c2ccccc12 | 7.08µM* | 6.31µM* | ? | -5.1% | 3.4%
CC1Cc2ccccc2N1CC(=O)Nc1ccc(N2CCOCC2)cc1 (stereo unspecified) | -2.7% | 4.4% | -5.1% | -0.8% | -3.4%
O=C(CN1C2CCCC1CC(NC(=O)c1ccccc1)C2)Nc1ccccc1C(F)(F)F (stereo unspecified) | -3.4% | -2.0% | 6.2% | -1.2% | 7.6%
O=C(O)C1(S(=O)(=O)CCC(F)=C(F)F)CC1 | 0.8% | 4.8% | -2.8% | -0.5% | 31.6µM*
Cc1ccc(CN(C(=O)COc2ccc(Cl)cc2)c2ccccn2)o1 | nt | nt | -11.9% | nt | -33.0%
Cc1ccc(CNC(=O)C(=O)NCC(c2ccco2)S(=O)(=O)c2cccs2)cc1 (stereo unspecified) | nt | nt | 2.9% | nt | ?
COC1=NS(=O)(=O)c2ccccc21 | -6.3% | 14.2% | 1.2% | 2.3% | 1.3%
CC(=O)OCC1=C(C(=O)O)N2C(=O)[C@@H](NC(=O)Cc3cccs3)[C@H]2SC1 | 14.2% | 12.7% | -15.8% | ? | ?
Cc1ccc(-c2nnc(-c3cccs3)o2)cc1 | ? | 20µM* | -0.3% | -0.9% | nt
C=CCc1cc(C)ccc1OCCCC(C(=O)OCC)C(=O)OCC | -0.3% | 3.3% | 0.5% | 0.2% | 2.1%
Cc1c(NC(=O)c2ccco2)cccc1C(=O)NN1C(=O)c2ccccc2C1=O | 0.8% | 4.7% | 1.6% | 14.5% | 5.3%
C=CCOc1cccc(C2C(C(=O)c3ccc(C)o3)=C(O)C(=O)N2CCN(C)C)c1 (stereo unspecified) | -1.2% | 5.7% | -6.1% | -5.6% | 35.5µM*
SMILES | LmPK inh | RE007 growth inh | Tb PYK inh | FBPA Giardia inh | Sm TGR block
O=C(O)c1cccc2c1C(=O)c1ccc(-c3ccc(F)cc3OCc3ccccc3)cc1S2(=O)=O | nt | 4.8% | 0.6% | nt | 31.6µM*
Cc1ccc(NP(=O)(c2ccccc2)c2nc3ccccc3s2)cc1 (stereo unspecified) | -0.3% | -4.0% | 0.7% | -6.4% | 15.8µM*
CC(C(=O)OCC(=O)Nc1ccc(S(N)(=O)=O)cc1)N1C(=O)c2ccccc2C1=O (stereo unspecified) | nt | 5.0% | 1.6% | nt | nt
Cc1ccc(C(=O)/C=C/Nc2cccc(O)c2)cc1 | ? | -19.1% | -17.9% | -15.3% | 3.9%
Cc1ccc(/C=N/n2c(-c3cccnc3)n[nH]c2=S)o1 | 13.2% | 8.0% | ? | -26.4% | 28.2µM*
O=C(Nc1nc2ccc(F)cc2s1)c1ccccn1 | 17.8µM* | 14.1µM* | ? | ? | -7.2%
O=C(Nc1nnc(-c2ccncc2)o1)c1ccccc1F | 9.3% | 1.7% | -4.7% | ? | 2.1%
O=C(NC1CCCCCC1)c1ccc(CS(=O)(=O)Cc2ccccc2F)o1 | 4.4% | -4.1% | -7.5% | nt | 22.4µM*
CC(=O)N1c2ccc3ccccc3c2C2C=CCC2C1c1ccc(Br)cc1 (stereo unspecified) | 0.2% | nt | nt | ? | -18.3%
CCCCc1nc(SCC(=O)Nc2ncccn2)n[nH]1 | 3.9% | 2.9% | 1.2% | -0.4% | 6.5%
O=C1c2ccncc2C(=O)N1CO | -6.0% | 1.5% | -15.2% | -20.7% | 50.1µM*
Cc1ccc(C(=O)O)cc1N1CCCC1=O | 0.6% | 0.0% | 5.0% | 0.0% | 4.4%
COc1ccc(OCc2nn3c(-c4ccco4)nnc3s2)cc1 | 2.5% | 19.7% | -9.7% | 0.8% | ?
CCOc1ccc(C(=O)NCC(c2ccco2)S(=O)(=O)c2cccs2)cc1 (stereo unspecified) | nt | nt | -1.3% | nt | 5.62µM*
c1ccc(-c2cc(-c3nc(-c4ccccn4)no3)c3ccccc3n2)cc1 | nt | 1.2% | -13.1% | nt | nt
CC(C(=O)NCc1ccccn1)c1ccc([N+](=O)[O-])cc1 (stereo unspecified) | 0.2% | -3.0% | 0.5% | 2.2% | -11.1%
Cn1ncc(N=Cc2ccccc2)c1C(N)=O | 4.4% | 1.7% | -0.6% | -25.3% | 5.8%
COc1cc(OC)cc(C(=O)NC(=S)NCc2ccco2)c1 | -0.9% | 0.1% | -19.2% | -6.3% | ?
COCCNC(=O)CSc1nnc(NC(=O)Nc2ccc(C)cc2)s1 | nt | nt | 1.1% | nt | 2.8%
O=C(CCc1nc(-c2cccs2)no1)Nc1ccc([N+](=O)[O-])cc1 | nt | nt | 0.5% | nt | 7.1%
COc1ccc(NC(=O)CNS(=O)(=O)c2ccc(Cl)cc2)cc1 | 0.9% | -1.7% | -4.5% | -1.2% | -2.5%
